From publication PMC7862700, “An all-to-all approach to the identification of sequence-specific readers for epigenetic DNA modifications on cytosine”

How the values were obtained:
Assay in all cases: DAPPL (digital affinity profiling via proximity ligation, sequencing); 10 mM Tris-HCl pH 7.5, 50 mM NaCl, 1 mM DTT, 4% glycerol, room temperature, 30 min; GST-TFs on glutathione beads, 16-mer random dsDNA library, 0.1% formaldehyde crosslink after washing; high values mean tight binding
[1] = molecular target: T1, FEV (Homo sapiens, UniProt Q99581 1-238); conditions: protein: recombinant; tags: N-terminal GST; dsDNA, one strand shown
T1 sequence: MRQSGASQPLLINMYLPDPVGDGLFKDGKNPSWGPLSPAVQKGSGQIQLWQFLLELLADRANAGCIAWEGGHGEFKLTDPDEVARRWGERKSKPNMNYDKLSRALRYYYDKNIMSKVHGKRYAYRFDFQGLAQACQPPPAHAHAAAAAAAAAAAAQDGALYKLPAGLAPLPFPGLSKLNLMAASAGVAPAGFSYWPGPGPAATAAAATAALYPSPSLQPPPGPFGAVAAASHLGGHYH
How it was run: (§1)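 Pools of DNA-barcoded human transcription factors, expressed in yeast as GST fusions on glutathione beads and combined with a tag-only sample, were incubated with 200 nmole of a 16-mer random double-stranded DNA library. Incubation took 30 min at room temperature in Tris/NaCl/DTT/glycerol buffer and was followed by washing, 0.1% formaldehyde crosslinking, proximity ligation (BsaI/T4 ligase, 1 h, 37 °C), PCR amplification and sequencing on an Illumina NextSeq500. Binding signal is the ratio of a hexamer's read frequency for a factor to its frequency for the tag-only sample.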

[2] = molecular target: ETV5 (Homo sapiens, UniProt P41161 1-510); conditions: protein: recombinant; tags: N-terminal GST; dsDNA, one strand shown
ETV5, sequence (P41161 whole entry): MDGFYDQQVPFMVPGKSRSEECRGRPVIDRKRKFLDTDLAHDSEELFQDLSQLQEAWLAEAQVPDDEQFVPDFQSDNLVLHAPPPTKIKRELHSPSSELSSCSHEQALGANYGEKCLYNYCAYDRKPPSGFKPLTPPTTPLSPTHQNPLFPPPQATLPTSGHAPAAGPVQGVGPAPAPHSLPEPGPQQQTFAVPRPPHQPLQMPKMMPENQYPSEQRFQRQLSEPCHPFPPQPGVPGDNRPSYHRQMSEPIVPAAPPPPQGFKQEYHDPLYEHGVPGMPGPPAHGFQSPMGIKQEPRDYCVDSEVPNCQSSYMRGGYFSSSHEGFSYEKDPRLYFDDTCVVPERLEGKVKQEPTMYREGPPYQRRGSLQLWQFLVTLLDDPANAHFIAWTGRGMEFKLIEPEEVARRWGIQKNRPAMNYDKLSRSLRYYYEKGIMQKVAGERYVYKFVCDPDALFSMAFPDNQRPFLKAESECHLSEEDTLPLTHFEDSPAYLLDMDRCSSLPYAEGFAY
How it was run: as §1

[3] = molecular target: HSF1 (Homo sapiens, UniProt Q00613 1-529); conditions: protein: recombinant; tags: N-terminal GST; chain copies: 3; dsDNA, one strand shown
HSF1, sequence (Q00613 whole entry): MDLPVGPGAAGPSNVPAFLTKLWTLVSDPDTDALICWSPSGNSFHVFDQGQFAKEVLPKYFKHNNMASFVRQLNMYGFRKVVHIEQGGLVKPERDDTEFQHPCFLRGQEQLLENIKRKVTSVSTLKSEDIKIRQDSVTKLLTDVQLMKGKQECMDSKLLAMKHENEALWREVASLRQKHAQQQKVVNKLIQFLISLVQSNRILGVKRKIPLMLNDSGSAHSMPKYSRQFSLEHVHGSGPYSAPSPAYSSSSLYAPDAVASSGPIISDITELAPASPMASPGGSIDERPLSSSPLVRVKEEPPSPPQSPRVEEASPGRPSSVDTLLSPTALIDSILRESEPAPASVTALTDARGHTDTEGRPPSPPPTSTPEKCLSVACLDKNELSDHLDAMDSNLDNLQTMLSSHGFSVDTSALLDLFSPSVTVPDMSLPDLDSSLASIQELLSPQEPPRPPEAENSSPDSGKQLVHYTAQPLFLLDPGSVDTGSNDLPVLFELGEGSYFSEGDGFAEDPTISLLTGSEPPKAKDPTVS
How it was run: as §1

[4] = molecular target: T2, SPIC (Homo sapiens, UniProt Q8N5J4 1-248); conditions: protein: recombinant; tags: N-terminal GST; dsDNA, one strand shown
T2 sequence: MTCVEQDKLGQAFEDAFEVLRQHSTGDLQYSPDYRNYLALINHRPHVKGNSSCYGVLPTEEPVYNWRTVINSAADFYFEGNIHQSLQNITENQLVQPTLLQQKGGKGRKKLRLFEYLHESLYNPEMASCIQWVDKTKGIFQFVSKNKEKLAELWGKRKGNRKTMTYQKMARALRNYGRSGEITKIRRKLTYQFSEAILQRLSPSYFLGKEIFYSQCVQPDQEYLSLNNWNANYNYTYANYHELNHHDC
How it was run: as §1

[5] = molecular target: ELF4 (Homo sapiens, UniProt Q99607 1-663); conditions: protein: recombinant; tags: N-terminal GST; dsDNA, one strand shown
ELF4, sequence (Q99607 whole entry): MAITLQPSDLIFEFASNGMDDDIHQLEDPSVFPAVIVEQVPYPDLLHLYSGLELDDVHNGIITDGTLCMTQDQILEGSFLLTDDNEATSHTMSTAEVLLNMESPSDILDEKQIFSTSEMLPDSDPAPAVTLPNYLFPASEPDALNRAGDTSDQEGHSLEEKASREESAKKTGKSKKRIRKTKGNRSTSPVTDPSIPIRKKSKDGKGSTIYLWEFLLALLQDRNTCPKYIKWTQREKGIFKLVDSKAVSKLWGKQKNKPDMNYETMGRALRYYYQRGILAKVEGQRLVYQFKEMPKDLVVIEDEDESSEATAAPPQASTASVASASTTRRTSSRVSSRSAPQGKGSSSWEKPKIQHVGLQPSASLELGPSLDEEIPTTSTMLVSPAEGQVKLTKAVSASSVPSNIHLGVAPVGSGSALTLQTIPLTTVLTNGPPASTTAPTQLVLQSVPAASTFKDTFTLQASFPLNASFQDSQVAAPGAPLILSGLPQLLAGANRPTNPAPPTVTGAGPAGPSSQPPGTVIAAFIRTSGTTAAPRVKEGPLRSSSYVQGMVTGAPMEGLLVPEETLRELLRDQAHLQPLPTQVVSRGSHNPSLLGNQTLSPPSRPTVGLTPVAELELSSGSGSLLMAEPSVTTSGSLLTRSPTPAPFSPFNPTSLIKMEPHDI
How it was run: as §1

[6] = molecular target: T3, ELK4 (Homo sapiens, UniProt P28324-2 1-405); conditions: protein: recombinant; tags: N-terminal GST; dsDNA, one strand shown
T3 sequence: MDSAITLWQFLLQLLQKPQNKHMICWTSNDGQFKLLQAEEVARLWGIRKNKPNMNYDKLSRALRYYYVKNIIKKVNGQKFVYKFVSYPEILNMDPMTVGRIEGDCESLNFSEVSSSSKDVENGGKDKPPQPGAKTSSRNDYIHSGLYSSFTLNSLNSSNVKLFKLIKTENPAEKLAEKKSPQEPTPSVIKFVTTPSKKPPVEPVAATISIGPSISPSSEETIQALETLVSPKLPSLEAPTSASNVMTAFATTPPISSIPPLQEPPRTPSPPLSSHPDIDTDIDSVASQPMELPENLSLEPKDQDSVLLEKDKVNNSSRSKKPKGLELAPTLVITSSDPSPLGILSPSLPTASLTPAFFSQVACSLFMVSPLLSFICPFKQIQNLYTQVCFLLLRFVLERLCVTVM
How it was run: as §1

[7] = molecular target: T4, ETV2 (Homo sapiens, UniProt O00321 1-342); conditions: protein: recombinant; tags: N-terminal GST; dsDNA, one strand shown
T4 sequence: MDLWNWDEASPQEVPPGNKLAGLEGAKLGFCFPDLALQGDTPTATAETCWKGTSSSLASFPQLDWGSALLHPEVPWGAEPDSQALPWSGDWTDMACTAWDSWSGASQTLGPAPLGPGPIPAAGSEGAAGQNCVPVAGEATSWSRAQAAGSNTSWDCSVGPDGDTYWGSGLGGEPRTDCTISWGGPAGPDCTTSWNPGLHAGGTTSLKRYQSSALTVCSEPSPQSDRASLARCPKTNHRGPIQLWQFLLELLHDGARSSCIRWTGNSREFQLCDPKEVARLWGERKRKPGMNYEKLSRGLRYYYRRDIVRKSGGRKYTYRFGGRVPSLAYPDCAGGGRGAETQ
How it was run: as §1

[8] = molecular target: T5, ELF3 (Homo sapiens, UniProt P78545 1-371); conditions: protein: recombinant; tags: N-terminal GST; dsDNA, one strand shown
T5 sequence: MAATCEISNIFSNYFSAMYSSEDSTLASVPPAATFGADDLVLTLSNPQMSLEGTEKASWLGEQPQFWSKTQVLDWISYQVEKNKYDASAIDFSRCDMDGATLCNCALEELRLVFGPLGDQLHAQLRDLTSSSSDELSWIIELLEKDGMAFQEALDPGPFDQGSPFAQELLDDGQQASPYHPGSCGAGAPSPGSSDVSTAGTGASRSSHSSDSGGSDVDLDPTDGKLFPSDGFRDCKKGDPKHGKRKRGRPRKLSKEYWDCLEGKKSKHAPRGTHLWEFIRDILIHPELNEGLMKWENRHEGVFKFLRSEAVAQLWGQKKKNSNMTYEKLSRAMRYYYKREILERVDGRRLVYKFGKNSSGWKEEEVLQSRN
How it was run: as §1

[9] = molecular target: CRX (Homo sapiens, UniProt O43186 1-299); conditions: protein: recombinant; tags: N-terminal GST; dsDNA, one strand shown
CRX, sequence (O43186 whole entry): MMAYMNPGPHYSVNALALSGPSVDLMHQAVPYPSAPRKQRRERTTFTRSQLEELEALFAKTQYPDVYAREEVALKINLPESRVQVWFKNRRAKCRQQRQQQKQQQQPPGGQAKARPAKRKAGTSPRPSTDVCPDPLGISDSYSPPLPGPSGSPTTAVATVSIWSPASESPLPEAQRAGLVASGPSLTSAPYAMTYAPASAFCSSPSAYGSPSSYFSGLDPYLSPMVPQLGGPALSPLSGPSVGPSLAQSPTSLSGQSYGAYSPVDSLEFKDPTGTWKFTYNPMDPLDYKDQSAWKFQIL
How it was run: as §1

[10] = molecular target: ETV1 (Homo sapiens, UniProt P50549 1-477); conditions: protein: recombinant; tags: N-terminal GST; dsDNA, one strand shown
ETV1, sequence (P50549 whole entry): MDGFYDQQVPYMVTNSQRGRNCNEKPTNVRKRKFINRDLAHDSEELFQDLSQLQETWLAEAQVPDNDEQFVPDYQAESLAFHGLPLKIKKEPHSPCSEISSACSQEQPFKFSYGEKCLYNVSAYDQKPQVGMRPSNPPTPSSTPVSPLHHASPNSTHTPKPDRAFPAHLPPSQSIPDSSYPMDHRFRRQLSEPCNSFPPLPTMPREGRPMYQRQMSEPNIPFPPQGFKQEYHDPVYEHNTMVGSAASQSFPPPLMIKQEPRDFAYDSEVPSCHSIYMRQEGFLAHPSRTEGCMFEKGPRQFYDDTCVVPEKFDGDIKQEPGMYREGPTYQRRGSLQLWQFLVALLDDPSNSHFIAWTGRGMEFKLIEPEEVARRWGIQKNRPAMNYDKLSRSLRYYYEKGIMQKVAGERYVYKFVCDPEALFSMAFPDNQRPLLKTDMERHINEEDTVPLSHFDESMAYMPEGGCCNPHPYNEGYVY
How it was run: as §1

TTGCCC
binding signal [1]: 1.46 fold enrichment (6-mer frequency, TF over GST control)
binding signal [2]: 1.32 fold enrichment (6-mer frequency, TF over GST control)
binding signal [3]: 1.2 fold enrichment (6-mer frequency, TF over GST control)
binding signal [4]: 1.28 fold enrichment (6-mer frequency, TF over GST control)
binding signal [5]: 1.4 fold enrichment (6-mer frequency, TF over GST control)
binding signal [6]: 1.42 fold enrichment (6-mer frequency, TF over GST control)
binding signal [7]: 1.25 fold enrichment (6-mer frequency, TF over GST control)
binding signal [8]: 1.33 fold enrichment (6-mer frequency, TF over GST control)
binding signal [9]: 1.2 fold enrichment (6-mer frequency, TF over GST control)
binding signal [10]: 1.22 fold enrichment (6-mer frequency, TF over GST control)
